LmPK activator: activators of Leishmania mexicana pyruvate kinase; purified LmPK, Kinase-Glo ATP luminescence, 1 h; activity change, negative = inhibition, % at 57.5 µM; 290,000 tested, under 10 active; calls by dose curve
Target sequence (Q27686 whole entry, looked up): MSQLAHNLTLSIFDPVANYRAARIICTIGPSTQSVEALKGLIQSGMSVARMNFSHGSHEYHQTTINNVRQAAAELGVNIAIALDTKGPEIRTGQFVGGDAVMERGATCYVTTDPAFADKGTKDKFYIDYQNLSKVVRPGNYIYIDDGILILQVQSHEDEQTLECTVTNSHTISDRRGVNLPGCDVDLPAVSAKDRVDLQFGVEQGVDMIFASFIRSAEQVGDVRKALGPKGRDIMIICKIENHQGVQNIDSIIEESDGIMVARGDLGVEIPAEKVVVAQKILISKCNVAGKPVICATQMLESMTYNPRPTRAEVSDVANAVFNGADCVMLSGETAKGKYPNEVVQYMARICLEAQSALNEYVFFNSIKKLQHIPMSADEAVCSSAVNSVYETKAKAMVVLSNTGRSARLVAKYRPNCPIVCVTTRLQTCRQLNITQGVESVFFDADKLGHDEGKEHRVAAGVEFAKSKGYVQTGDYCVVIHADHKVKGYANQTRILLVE
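Coupled luminescent assay: ATP produced by LmPK (0.1 nM) from ADP (0.1 mM, ~10-fold below Km) and PEP (0.5 mM, at Km) after 1 h RT, detected with Kinase-Glo. Data scaled between no-enzyme and uninhibited controls.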
Active calls of the source: *. These entries were drawn from the full list.

SMILES	LmPK activator
Cn1c(=O)[nH]c2nnc(-c3ccc(Cl)c(Cl)c3)nc2c1=O	-39.1
COc1ccc(-c2n[nH]c(=S)n2-c2ccccc2C)cc1	-74.0
CN(C)c1ccc(-c2ccccc2)nn1	-69.3
COc1cc(O)oc1C=Nc1ccc(C(=O)O)cc1	-62.2
CN(C)c1ccc(/C=N/N2CCN(c3ccccn3)CC2)cc1	-45.4
CCCC(=O)Nc1ccc(C2C(=O)c3ccccc3C2=O)cc1	-47.5
O=C(NCC1CCCO1)c1csc(Nc2cccc3ccccc23)n1 (configuration not stated)	-121.2
O=CN/C=C/c1cc(O)ccc1O	-80.5
COc1cccc(NC(=O)c2ocnc2C)c1	-53.5
CS(=O)(=O)C1=NSC2=NC(=O)/C(=C\c3ccc(OC(=O)c4ccco4)c(Br)c3)C(=N)N21	-30.7
CSc1nnc(NC(=O)c2ccc(S(=O)(=O)N(C)C)cc2)s1	-32.7
CCOc1cc(/C=C2\SC(=N)N(c3nccs3)C2=O)ccc1OCCN1CCOCC1	-30.0
O=C1C2C3C=CC(CO)(O3)C2C(=O)N1c1ccccc1-c1ccccc1 (configuration not stated)	-73.3
CSc1nc(=S)c2[nH]c(=S)[nH]c2[nH]1	-30.8
CN1CCSc2ccc(C(=O)Nc3cccc(F)c3)cc21	-34.6
Cn1c(CNc2ccc(F)cc2)nc2ccccc21	-44.5
Cc1cc2nc(-c3cccnc3SCC(=O)NC(C)C)[nH]c2cc1C	-33.2
C/C(=N\NC(=O)c1ccccn1)c1ccc(C(=O)O)s1	-61.1
CC(C)S(=O)(=O)c1csc(C(=O)Nc2ccc(F)cc2)c1N	-82.6
Cc1nn(CCc2n[nH]c(=S)n2C2CCCCC2)c(C)c1Br	-81.5
Oc1cc2c(cc1O)C1c3ccc(O)c(O)c3OCC1(O)C2 (configuration not stated)	-54.0
CC(C)(C)C1CCc2c(sc3nc(SCC(=O)O)nc(N)c23)C1 (configuration not stated)	-64.3
COC(Cc1n[nH]c(=S)n1-c1ccc(Cl)cc1)OC	-45.1
Cc1ccccc1N=CC1=C(O)c2ccccc2C1=O	-84.6
Cc1occc1C(=O)NNC(=O)c1ccccc1F	-30.7
SMILES	LmPK activator
N#CC(Cc1ccc(OC(F)F)cc1)c1nc2ccccc2[nH]1 (configuration not stated)	-43.5
O=[N+]([O-])c1cc2oc3c(c2c(C=NCc2ccncc2)c1O)CCCC3	-83.2
O=c1c2ccccc2nnn1CSc1nnc2sc3ccccc3n12	-59.6
COc1ccc(C2=CC(=O)C=CC2=O)cc1	-100.9
CCN(CC)c1ccc(/C=C2/C(=O)c3ccc(C(=O)O)cc3C2=O)cc1	-40.0
COc1cc(/C=C2/C(=O)c3cccc([N+](=O)[O-])c3C2=O)c(Br)cc1O	-92.6
COc1ccc(-c2n[nH]c(=S)n2-c2ccc(Br)cc2)cc1OC	-73.7
Cc1ccc(/C=C(\C#N)C(=O)Nc2ccccn2)o1	-43.1
Cc1ccn2cc(-c3ccc(O)c(O)c3)nc2c1	-59.3
CN(C)S(=O)(=O)c1cccc(C(=O)N=C2N=C3C=CC(Cl)=CN3Cc3ccccc32)c1	-44.3
COc1ccc(-c2noc(-c3ccoc3C)n2)cc1	-51.2
Cc1ccc(S(=O)(=O)Nc2c(Cl)c(Cl)c(O)c3ccccc23)cc1	-76.2
O=C(c1ccc(Br)o1)N1CCc2ccccc21	-111.9
C=CCN=C1NN=C(c2ccc3c(c2)OCCO3)CS1	-83.7
[O-][n+]1onc2c1CCC(=N/O)/C2=N\Nc1ccccc1	-30.8
c1cn2cc(-c3ccc4c(c3)OCO4)nc2s1	-49.8
Cc1ccn2c(c1)nc(=S)n2C(=O)c1ccco1	-37.9
COC(=O)c1sccc1NC(=O)Nc1ccc(OC)cc1	-52.4
O=[N+]([O-])c1cc(/C=N\Nc2nccs2)ccc1O	-59.7
Cc1cc(=O)[nH]c(S/C=C/c2ccccc2)n1	-75.6
COc1cccc(C(=O)Nc2ccc(NC(=O)C(C)(C)C)cn2)c1	-38.1
CSCc1ccc(C(=O)Nc2ccc(C(N)=O)cc2)cc1	-32.7
COc1ccccc1N1C(=O)C=C(Sc2nc(C)cc(C)n2)C1=O	-59.5
CC(C)Cn1c(-c2ccc(Br)cc2)c[nH]c1=S	-43.2
COc1ccc(NS(=O)(=O)c2ccc(-c3n[nH]c(=S)n3Cc3ccccc3)cc2)cc1	-32.7
SMILES	LmPK activator
COC(CNC(=O)CCc1c(C)nc2c(-c3ccccc3)c(C)nn2c1C)OC	2.4
S=c1[nH]nc(CSc2nc3ccccc3s2)n1C1CCCCC1	-67.2
CCCCc1n[nH]c(=S)n1Cc1ccc(Cl)cc1	-69.8
CCC(=O)Oc1ccc(C(=O)Nc2ccc3c(c2)OCO3)cc1	-37.4
C/C(=N/OC(=O)c1ccccc1)c1oc(C)nc1C	-39.5
O=C(COC(=O)c1cccnc1Cl)c1ccc(OC(F)F)cc1	-65.8
Cc1cc2ncc(C(=O)Nc3ccsc3C(=O)O)c(C)n2n1	-72.8
Cc1ccc(-n2c(CNc3ccc(C)c(Cl)c3)n[nH]c2=S)cc1	-43.3
Cc1ccccc1-n1c([C@@H]2C[C@H]2c2ccccc2)n[nH]c1=S	-68.3
CC(=O)Oc1ccc2cc(-c3ccccc3)c(=O)oc2c1	-49.4
O=C1CCC(=O)N1c1ccc(-c2nc3ccccc3s2)cc1	-38.2
S=c1[nH]nc(CCc2ccccc2)n1-c1ccccc1	-73.1
N#C/C(=C\c1cccs1)C(=O)Nc1nccs1	-31.1
CCOc1ccc(Cc2c(C)[nH]c3ccc(C(=O)O)cc3c2=S)cc1	-42.6
CC(C)CCC(CC(C)O)c1n[nH]c(=S)n1-c1ccccc1 (configuration not stated)	-64.6
COc1ccccc1NC(=O)Nc1ccc2c(c1)nc(C)n2C	-60.1

Bioassay records from PubChem BioAssay.
